# Laboratory results reported in PubChem BioAssay.
# “And” between values parts separate entries of the source, which are not always exact repeats. Equal values may be shown once. The source made the active and inactive calls.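 How the source made its calls, unless noted: active means NADPH fluorescence slope more negative than the mean of all samples by about 3 SD, 99.7% confidence; inactive means the rest.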
# Columns and labels:
# [1] = inhibitors of TNFa-induced NFkB p65 translocation, primary screen, imaging, HUVEC, MLSMR starter and 10KST1 sets (AID 438;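 active means inhibition above 20% together with a positive visual image hit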;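 further: compound added about 3h40 before a 20 min TNFalpha stimulation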;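 on inhibition: signal is the nuclear over cytoplasmic p65 intensity ratio per well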); settings: HUVEC TNFa-induced p65 nuclear translocation; cell count: measured here: nuclei count (cytotoxicity indicator), at 2.08 µM; inhibition: at 2 µM, stronger effect = higher value, 0% TNFa-plus-vehicle, 100% no-TNFa wells
# [2] = endothelial E-selectin expression blockers – imaging, HUVEC, immunofluorescence, MLSMR starter and 10KST1 sets, primary screen (AID 487;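 active means visually confirmed hit in the image check and inhibition above 20%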;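 on inhibition: signal is fraction of cell area covered by stained E-selectin grains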;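 on nuclei count: 100% = median nuclei count of all wells on the same plate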); settings: HUVEC TNFalpha-induced E-selectin immunofluorescence imaging, at 2 µM; inhibition: stronger effect = higher value; nuclei count: measured here: cell number, toxicity
# [3] = Primary imaging screen for DUSP6 inhibitors that restore phospho-Erk in transfected HeLa cells, chemical complementation (AID 609;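 active means compounds giving at least 50% inhibition in the cell-based MKP-3 phosphatase rescue imaging test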;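 on inhibition: phospho-Erk level distribution per well compared with pooled transfected vehicle control wells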); settings: HeLa MKP-3 transfected, phospho-Erk imaging KS statistic, at 10 µM, cells stimulated with TPA for 15 min
# [4] = target: Dual specificity protein phosphatase 6 (Homo sapiens) (UniProt Q16828); test: as above; settings: HeLa MKP-3 transfected, phospho-Erk imaging KS statistic; at 10 µM; stronger effect = higher value; cells stimulated with TPA for 15 min
# [5] = target: Voltage-gated potassium channel subunit beta-2 (Rattus norvegicus) (UniProt P62483); test: inhibitors of rat Kvbeta2 reductase activity – biochemical, NADPH fluorescence, primary screen (AID 622;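 active means fluorescence slope higher than the sample average by over 3 SD, cut at about -0.22 in these data, passing the limit was not always enough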;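 further: slope of raw intensity against log time taken from 70 to 1610 s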); settings: recombinant KvBeta, 4-cyanobenzaldehyde reduction, at 10 µM, stronger effect = higher value
# [6] = target: Voltage-gated potassium channel subunit beta-2 (Rattus norvegicus) (UniProt P62483); test: enhancers of rat Kvbeta2 NADPH turnover – biochemical, NADPH fluorescence, primary screen (AID 623); settings: Recombinant KvBeta, NADPH fluorescence decrease slope, 10 min; at 10 µM; stronger effect = lower value;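 further: fluorescence intensity change per second fitted from 20 to 320 s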
# [7] = target: Alpha-2C adrenergic receptor (Homo sapiens) (UniProt P18825); test: compounds altering alpha2C-coupled GIRK flux – cell-based, HEK293 alpha2C/GIRK1/2, thallium flux, primary screen (AID 624;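 active means fluorescence slope after compound addition differing from the mean of all screened samples at 99.7% confidence, in either direction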;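 further: slope of fluorescence ratio to pre-addition baseline per second over 15 to 24 s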); settings: thallium flux BTC fluorescence, at 10 µM, actives lie on both sides
# [8] = inhibitors of larval lipid processing in zebrafish, primary screen, whole organism, PED6 fluorescence, gall bladder and intestine (AID 686;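 active means a full or partial loss of lipid-probe fluorescence in the fish gall bladder, intestine or both, judged by eye; inactive means no fluorescence loss, or compound toxic to the fish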;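 further: larvae 5 to 7 days old with five fish per well; signal comes from phospholipase A2 cleavage of quenched PED6 carried via bile; overnight exposure to compound and PED6 before scoring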); settings: Zebrafish larvae PED6 lipid processing, fluorescence scoring; screened at 20 µM (by protocol)
# [9] = loss of swimming-algae plug formation – whole organism, Chlamydomonas reinhardtii, WT vs cilia-less mutant, absorbance, 96-well, primary screen (AID 463189;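 active means inhibition at or above 50% relative to wild type and mutant plate controls; inactive means inhibition below 50%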;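 further: 0% = wild type cc124 cells in DMSO and 100% = ciliumless bld1 mutant cells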); settings: Chlamydomonas reinhardtii gravitaxis, OD600 absorbance, 2 days; at 10 µM; stronger effect = higher value
# [10] = target: Muscarinic acetylcholine receptor M4 (Homo sapiens) (UniProt P08173); test: M4-linked GIRK flux change, two-sided – cell-based, HEK293 M4/GIRK, thallium flux, BTC-AM, M4 allosteric agonist project, primary screen (AID 625;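 active means fluorescence slope after compound addition differing from the mean of all tested samples at 99.7% confidence, mostly higher but some lower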;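 further: thallium influx through GIRK channels coupled to M4 in HEK293 cells with BTC-AM dye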); settings: at 10 µM, actives lie on both sides
# [11] = blockers of RIG-like receptor reporter activation – cell-based, Sendai virus stimulus, luciferase, 10K MLSCN set, TLR/RLR signaling modifier project, primary screen (AID 602276;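 active means inhibition at or above 50% at 10 µM; inactive means inhibition below 50%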;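 further: firefly luciferase from ISG56 promoter only with Renilla not read in this screen; 0% = Sendai virus plus DMSO and 100% = medium plus DMSO without virus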); settings: HEK293 RL24 IRF3 luciferase reporter, at 10 µM, stronger effect = higher value
# [12] = TLR3 IRF3 reporter activation blockers – cell-based, poly I:C stimulus, luciferase, 10K MLSCN set, primary screen (AID 602277;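 active means inhibition of the reporter signal at or above 50%; inactive means inhibition below 50%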); settings: HEK293-TLR3 RL24 IRF3 luciferase reporter, at 10 µM, stronger effect = higher value
# [13] = measured here: cell density z-score
# [14] = measured here: nuclear c-Myc green intensity z-score
# [15] = measured here: nuclear pErk red intensity z-score, stronger effect = higher value
# Sequence of Dual specificity protein phosphatase 6 (Homo sapiens) (Q16828 whole entry, looked up): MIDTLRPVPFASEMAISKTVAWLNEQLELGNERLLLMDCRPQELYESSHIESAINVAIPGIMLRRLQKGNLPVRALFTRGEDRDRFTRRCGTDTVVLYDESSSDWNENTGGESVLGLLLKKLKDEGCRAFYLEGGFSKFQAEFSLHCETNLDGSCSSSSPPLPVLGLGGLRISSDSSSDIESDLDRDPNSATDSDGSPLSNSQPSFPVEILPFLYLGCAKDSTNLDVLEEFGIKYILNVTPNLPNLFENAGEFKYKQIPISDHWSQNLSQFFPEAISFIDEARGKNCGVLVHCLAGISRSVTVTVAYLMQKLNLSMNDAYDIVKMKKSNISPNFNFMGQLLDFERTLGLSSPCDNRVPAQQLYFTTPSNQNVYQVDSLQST
# Sequence of Muscarinic acetylcholine receptor M4 (Homo sapiens) (P08173 whole entry, looked up): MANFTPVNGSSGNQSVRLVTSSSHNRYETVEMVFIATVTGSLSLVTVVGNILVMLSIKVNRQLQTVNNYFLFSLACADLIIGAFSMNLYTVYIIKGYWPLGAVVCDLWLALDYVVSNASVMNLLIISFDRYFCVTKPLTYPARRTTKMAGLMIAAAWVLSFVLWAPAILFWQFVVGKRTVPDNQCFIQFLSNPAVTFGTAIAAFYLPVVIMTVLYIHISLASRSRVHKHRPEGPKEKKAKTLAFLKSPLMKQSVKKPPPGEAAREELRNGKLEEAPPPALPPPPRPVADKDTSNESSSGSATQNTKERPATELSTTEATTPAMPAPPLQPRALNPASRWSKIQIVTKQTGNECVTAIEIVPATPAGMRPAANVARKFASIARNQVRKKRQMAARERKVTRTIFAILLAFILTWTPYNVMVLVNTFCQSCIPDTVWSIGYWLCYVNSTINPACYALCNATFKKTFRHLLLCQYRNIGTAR
# Sequence of Voltage-gated potassium channel subunit beta-2 (Rattus norvegicus) (P62483 whole entry, looked up): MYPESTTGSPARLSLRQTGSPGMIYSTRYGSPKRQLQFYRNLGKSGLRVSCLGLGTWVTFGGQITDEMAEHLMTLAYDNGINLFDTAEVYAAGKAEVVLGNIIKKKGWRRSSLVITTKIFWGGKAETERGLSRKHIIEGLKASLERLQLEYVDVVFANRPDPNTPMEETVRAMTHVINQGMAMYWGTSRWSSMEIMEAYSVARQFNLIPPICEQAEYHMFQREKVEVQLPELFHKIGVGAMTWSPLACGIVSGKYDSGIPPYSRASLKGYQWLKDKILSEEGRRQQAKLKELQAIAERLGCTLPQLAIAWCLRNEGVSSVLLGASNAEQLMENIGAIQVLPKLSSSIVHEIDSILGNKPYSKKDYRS
# Sequence of Alpha-2C adrenergic receptor (Homo sapiens) (P18825 whole entry, looked up): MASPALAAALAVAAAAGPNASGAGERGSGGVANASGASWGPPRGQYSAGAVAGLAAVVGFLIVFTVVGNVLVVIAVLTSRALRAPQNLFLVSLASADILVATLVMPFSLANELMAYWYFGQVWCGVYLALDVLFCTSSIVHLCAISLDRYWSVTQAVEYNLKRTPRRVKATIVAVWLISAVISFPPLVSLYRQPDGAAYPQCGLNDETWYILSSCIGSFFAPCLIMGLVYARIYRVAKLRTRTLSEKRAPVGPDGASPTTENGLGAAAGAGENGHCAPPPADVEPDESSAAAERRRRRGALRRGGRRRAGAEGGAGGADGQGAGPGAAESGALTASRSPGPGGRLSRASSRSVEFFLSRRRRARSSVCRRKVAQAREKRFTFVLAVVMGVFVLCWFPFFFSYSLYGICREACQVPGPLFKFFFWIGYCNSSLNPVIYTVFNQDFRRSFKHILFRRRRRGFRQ
SMILES,cell count [1],inhibition [1],inhibition [2],nuclei count [2],"z-score [3, 13]","z-score [3, 14]","z-score [3, 15]",inhibition [4],fluorescence slope [5],NADPH fluorescence slope [6],slope [7],outcome [8],inhibition [9],fluorescence slope [10],inhibition [11],inhibition [12]
CC1(C)CC(=O)c2cc(C(=O)N3CCCC(C)(C)C3)c(=O)n(-c3ccccc3)c2C1,523,-8% (inactive),-71.4% (inactive),121%,0.578,0.18,1.1,7.48% (inactive),-0.48 (inactive),-0.000165 (inactive),0.00502 (inactive),inactive,31.5% (inactive),,,
N#Cc1nc(-c2cccs2)oc1NCCN1CCOCC1,666,6.6% (inactive),-60.7% (inactive),146%,0.927,0.0167,-0.446,10.9% (inactive),-0.0476 (inactive),-2.5e-05 (inactive),,inactive,6.5% (inactive),0.00626 (inactive),,
O=C1C=C(NCCNc2c(F)c(F)c(CO)c(F)c2F)CCC1,504,-12.3% (inactive),-87.2% (inactive),105%,0.485,-0.53,-1.21,17.8% (inactive),-0.396 (inactive),-1.8e-05 (inactive),,inactive,32.9% (inactive),0.00657 (inactive),,
C=CC(O)Cc1c(C)n[nH]c1C (stereo not given),656,-7.1% (inactive),-59.4% (inactive),167%,-1.01,-0.115,-0.502,-9.66% (inactive),-0.503 (inactive),-6.2e-05 (inactive),,inactive,11.7% (inactive),0.00568 (inactive),,
Cn1c(=O)c2c(nc(NCC(O)CO)n2CCc2ccccc2)n(C)c1=O (stereo not given),693,2% (inactive),-108% (inactive),172%,0.322,-1.96,-0.0564,19.8% (inactive),-0.483 (inactive),-1e-05 (inactive),,inactive,24.7% (inactive),0.00665 (inactive),,
Cn1c(N2CCOCC2)nc2c1c(=O)n(Cc1ccc(Cl)cc1)c(=O)n2C,644,12.1% (inactive),-31.1% (inactive),101%,0.134,0.368,0.486,-2.09% (inactive),-0.446 (inactive),-3.4e-05 (inactive),,inactive,-7.86% (inactive),0.00452 (inactive),,
COC(=O)C1=C(C)N=C2SC(C)C(=O)N2C1c1ccc(C(=O)OC)cc1 (stereo not given),746,-2.4% (inactive),-42.3% (inactive),164%,0.938,-0.219,-3.03,9.61% (inactive),-0.448 (inactive),-4.8e-05 (inactive),,inactive,1.12% (inactive),0.00486 (inactive),,
COc1ccc(-n2ccc(=O)c3c2CCCC3=O)cc1,538,-18% (inactive),-24.2% (inactive),175%,0.411,1.24,0.919,-3.97% (inactive),-0.383 (inactive),-5.1e-05 (inactive),,inactive,-7.89% (inactive),0.00531 (inactive),,
Cc1ccc(-c2nnc(OCCN3CCOCC3)c3ccccc23)cc1,453,0.4% (inactive),-85.1% (inactive),167%,1.01,-0.803,-0.0262,4.37% (inactive),-0.463 (inactive),-2.6e-05 (inactive),,inactive,30.5% (inactive),0.00559 (inactive),,
O=C1CCC(=O)N1CN(Cc1ccco1)CN1C(=O)CCC1=O,512,-4.8% (inactive),-33.2% (inactive),158%,2.24,-1.47,0.89,37.7% (inactive),-0.376 (inactive),-1.3e-05 (inactive),,inactive,13.2% (inactive),0.00674 (inactive),,
CC(NC(=O)NC(N)=O)(C(F)(F)F)C(F)(F)F,674,6.8% (inactive),-84.9% (inactive),109%,0.562,0.75,0.26,13.9% (inactive),-0.534 (inactive),-1.1e-05 (inactive),,inactive,21.5% (inactive),0.00493 (inactive),,
Nc1nonc1C(=O)NCCN=Cc1cc(Cc2ccccc2)cc(Br)c1O,537,-4.9% (inactive),49.5% (inactive),156%,-0.875,1.06,0.686,-1.98% (inactive),-0.41 (inactive),-6.3e-05 (inactive),,inactive,-5.78% (inactive),0.00522 (inactive),,
CCCCc1c(C)c2ccc(OCC(C)=O)cc2oc1=O,647,-10% (inactive),51.6% (inactive),90.6%,-2.59,0.867,-5.29,47.6% (inactive),-0.472 (inactive),-3.8e-05 (inactive),,inactive,-0.273% (inactive),0.00708 (inactive),,
c1ccc(CSc2nnc(SCc3ccccn3)s2)nc1,352,-20.9% (inactive),,173%,1.06,-1.17,0.36,3.66% (inactive),-0.405 (inactive),-5.6e-05 (inactive),0.00665 (inactive),inactive,-2.59% (inactive),,,
COC(=O)CSc1ncnc2c1sc1nc(-c3ccco3)c3c(c12)CC(C)(C)OC3,514,-12.6% (inactive),-71.6% (inactive),130%,-0.117,0.288,-0.223,9.91% (inactive),-0.364 (inactive),-2e-06 (inactive),,inactive,-8.07% (inactive),0.00608 (inactive),,
CC1CN(C2CCN(C(=O)c3ccccc3)CC2)CC(C)O1 (stereo not given),391,-25.6% (inactive),,174%,1.48,-0.00638,-0.737,-0.159% (inactive),-0.395 (inactive),-3.8e-05 (inactive),0.00679 (inactive),inactive,4.48% (inactive),,,
Cc1ccc(Cn2ncc3c(N4CCN(c5ccc(C)cc5)CC4)ncnc32)cc1,548,-0.1% (inactive),2.9% (inactive),164%,0.777,0.779,1.42,17.8% (inactive),-0.39 (inactive),-5.3e-05 (inactive),,inactive,-10.9% (inactive),0.00638 (inactive),,
Cc1cc(NC(=O)CSc2nc(-c3cccnc3)ccc2C#N)no1,733,-10.3% (inactive),-53% (inactive),171%,0.472,0.655,-0.248,4.25% (inactive),-0.414 (inactive),-4.1e-05 (inactive),,inactive,44.8% (inactive),0.00502 (inactive),,
COC(=O)C(NC(C)=O)(Nc1nc2c(s1)CCCC2)C(F)(F)F (stereo not given),370,-7.5% (inactive),-63.7% (inactive),193%,1.49,0.382,-1.06,5.42% (inactive),-0.414 (inactive),-0.000114 (inactive),,inactive,-6.09% (inactive),0.00554 (inactive),,
O=C(O)c1c[nH]c2ccc(S(=O)(=O)N3CCOCC3)cc12,597,-4.4% (inactive),-208% (inactive),144%,-0.324,-1.59,0.18,5.42% (inactive),-0.496 (inactive),-6.6e-05 (inactive),,inactive,8.59% (inactive),0.00433 (inactive),,
N#C/C(C(=O)NCc1ccccc1)=C1\SC(CCO)C(=O)N1c1ccccc1 (stereo not given),501,-3.4% (inactive),-97.3% (inactive),120%,0.0433,1.04,-2.12,5.42% (inactive),-0.429 (inactive),-1.4e-05 (inactive),,inactive,-13.8% (inactive),0.00513 (inactive),,
CCN(CC)CC(=O)Nc1c(C)cccc1C,642 and 715,-6.5% (inactive) and -1% (inactive),-39.3% (inactive) and -82.5% (inactive),130% and 116%,-0.149 and 1.01,0.72 and -0.684,-0.101 and 0.844,15.3% (inactive) and 14.6% (inactive),-0.457 (inactive) and -0.466 (inactive),7.7e-06 (inactive) and -5.7e-05 (inactive),0.00536 (inactive) and 0.0061 (inactive),,,,11.4% (inactive) and 10.3% (inactive),39.6% (inactive) and 42.7% (inactive)
COC(=O)c1[nH]c(C)c(/C(O)=C2\C(=O)C(=O)N(CCN3CCOCC3)C2c2cccnc2)c1C (stereo not given),605,-1.2% (inactive),-2.2% (inactive),163%,-1.96,0.711,-3.8,-3.95% (inactive),-0.46 (inactive),-0.000197 (inactive),,inactive,5.4% (inactive),0.00521 (inactive),,
O=C(NC1CCCCC1)Nn1c(-c2ccccc2)nc2ccccc2c1=O,695,-7.6% (inactive),-60.6% (inactive),203%,-0.332,-0.26,0.432,-9.53% (inactive),-0.473 (inactive),-0.000129 (inactive),,inactive,2.04% (inactive),0.00473 (inactive),,
